Where “and” joins values, the source holds several entries; their conditions need not be identical. Equal values may be shown once.

Holding throughout (type): functional
Assay [1] has as its target Solute carrier family 2, facilitated glucose transporter member 1 (Homo sapiens) (UniProt P11166). The experiment in a line: ST_JUDE_LEISH: Cytotoxicity at 2uM final concentration against transgenic Leishmania Mexicana promastigotes LmGLUT1 that are glucose transport deficient and complemented with the human glucose transporter GLUT1. Activity is measured by DNA content using SYBR green in vitro.

The target in assay [2] is Hexose transporter 1 (Plasmodium falciparum) (UniProt O97467). Description: ST_JUDE_LEISH: Cytotoxicity at 2uM final concentration against transgenic Leishmania Mexicana promastigotes LmPfHT that are glucose transport deficient and complemented with the Plasmodium falciparum hexose transporter. Activity is measured by DNA content using SYBR green in vitro.
In assay [3] the target is Glucose transporter (Leishmania mexicana) (UniProt O61059). The experiment in a line: ST_JUDE_LEISH: Cytotoxicity at 2uM final concentration against transgenic Leishmania Mexicana promastigotes LmGT2 that are glucose transport deficient and complemented with the L. Mexicana glucose transporter 2. Activity is measured by DNA content using SYBR green in vitro.

Chain of Solute carrier family 2, facilitated glucose transporter member 1 (Homo sapiens) (P11166 whole entry): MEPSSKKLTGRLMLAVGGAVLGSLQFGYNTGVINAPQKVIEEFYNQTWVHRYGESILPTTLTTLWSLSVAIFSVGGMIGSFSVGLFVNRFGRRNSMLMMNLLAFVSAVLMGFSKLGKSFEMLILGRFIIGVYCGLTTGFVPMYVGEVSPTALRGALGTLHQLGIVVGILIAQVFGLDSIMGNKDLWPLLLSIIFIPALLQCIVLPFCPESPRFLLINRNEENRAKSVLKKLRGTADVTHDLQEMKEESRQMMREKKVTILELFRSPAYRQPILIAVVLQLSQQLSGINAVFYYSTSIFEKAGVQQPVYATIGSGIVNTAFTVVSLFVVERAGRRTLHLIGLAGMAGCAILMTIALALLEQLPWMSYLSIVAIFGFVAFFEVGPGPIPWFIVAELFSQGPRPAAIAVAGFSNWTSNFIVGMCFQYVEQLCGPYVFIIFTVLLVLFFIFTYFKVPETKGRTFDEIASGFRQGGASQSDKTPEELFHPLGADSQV

Usually inhibition stands for the relative decrease from the control value, in per cent. Consider `O=C(CC(=O)C(F)(F)F)c1ccccc1[N+](=O)[O-]`, for which the inhibition was 0.17% in assay [1], 3.36% in assay [2] and -1.14% in assay [3].
Taken in the same sequence, the figures for `COc1ccc(Nc2nccc(N3CCC(NS(=O)(=O)c4ccc(NC(C)=O)cc4)C3)n2)cc1` (stereo not given) were 2.99%, 2.85% and 3.38%.
Taken in the same sequence, the figures for `CCCC(CNCc1cccc(C)c1)CNc1cc(=O)c2ccccc2[nH]1` (stereo not given) were 10.9%, 11.9% and 11.9%.
In the case of `Cc1cccc2nc(-c3cccc(-c4cccc(C(=O)NCCc5cn(C)cn5)c4)c3)[nH]c12`, the figures for the inhibition in assay [1], in assay [2] and in assay [3] were -0.8%, -0.53% and 0.89%, respectively.
`COc1ccc(C(C(=O)NC2CCN(C[C@H](O)c3ccnc4ccc(OC)cc34)CC2)N2CCN(Cc3ccccc3)CC2)cc1` (stereo not given in full): the inhibition in assay [1] is 0.34%; in assay [2], 0.74%; in assay [3], -0.21%.
Consider `O=C(/C=C/c1ccc([N+](=O)[O-])cc1)N1CCC(CCN2CCC(c3c[nH]c4ccccc34)CC2)CC1`, for which the inhibition in assay [1] is 2.33%; in assay [2], 3.09%; in assay [3], 2.47%.
Consider `COc1cc(OC)c2c(C)cc(NCCCN3CCOCC3)nc2c1`, for which the inhibition is 1.92% in assay [1], 0.95% in assay [2] and -0.42% in assay [3].
Regarding `Cc1noc(C)c1-c1cccc(CNCc2cccc(-c3ccc(-c4nc5cc(C(F)(F)F)ccc5[nH]4)s3)c2)c1`, the values for the inhibition in assay [1], in assay [2] and in assay [3] were 0.65%, 7.93% and 5.87%, respectively.
Taken in the same sequence, the figures for `Cc1[nH]c(C)c(-c2ccc(-c3ccccc3F)nc2)c(=O)c1Cl` were 1.2%, -2.36% and 1.16%.
Taken in the same sequence, the figures for `O=S(=O)(NC1CCN(c2ccnc3cc(Cl)ccc23)C1)c1cccc(F)c1` (stereo not given) were 10.1%, 9.98% and 11.4%.
Taken in the same sequence, the figures for `CN1CCC(NCc2cccc(-c3nn(C)c4nc(NC5CCCC5)ncc34)c2)CC1` were 2.78%, 1.84% and 3.81%.
`COc1ccc(CCNc2nc(N)c3cc(OC)c(OC)cc3n2)cc1`: the figures for the inhibition in assay [1], in assay [2] and in assay [3] were 2.3%, 3.91% and 1.41%, respectively.
Consider `COc1ccc2c(=NN=Cc3cccc(Cl)c3)cc(C)[nH]c2c1`, for which the inhibition is 2.13% in assay [1], 0.71% in assay [2] and -0.53% in assay [3].
Taken in the same sequence, the figures for `O=C(NCC(NCCCNc1cc(=O)c2ccccc2[nH]1)c1cc(Br)cc(Br)c1)C1=CCCC1` (stereo not given) were 3.18%, 4.82% and 5.79%.
Taken in the same sequence, the figures for `Cn1cncc1C(=O)Nc1cccc(-c2cccc(-c3nc4cc(C(F)(F)F)ccc4[nH]3)c2)c1` were -1.02%, 2.87% and -0.89%.
Take `CN1CCN(C(C(=O)NCc2cc(Cl)cc(Cl)c2)c2ccc(Nc3cccc(C(F)(F)F)c3)cc2)CC1` (stereo not given): the inhibition in assay [1] was 1%; in assay [2] it was -2.61%; in assay [3], -2.02%.
Taken in the same sequence, the figures for `CCCN(CCC)C(=O)c1cc(C(=O)N[C@@H](Cc2ccccc2)[C@H](O)CNC(C)(C)c2cccc(OC)c2)cc(N2CCCCS2(=O)=O)c1` were 1.96%, 1.53% and 2.14%.
With `COc1ccc(CNCc2ccc(F)cc2)cc1-c1ccc(S(=O)(=O)NCCN2CCCC2)c(C)c1`, the inhibition in assay [1] was 2.82%; in assay [2] it was 3.53%; in assay [3], -2.85%.
Take `Cc1cccc(-c2ccc(CNC3CCN(CC4Cn5c(=O)ccc6ccc(F)c4c65)CC3)cn2)c1` (stereo not given): the results for the inhibition in assay [1], in assay [2] and in assay [3] were 6.75%, 7.42% and 1.89%, respectively.
On to `CC(C)N1CCC(N(Cc2ccc(-c3ccc(Cl)cc3)cc2)C(=O)Cn2c(CCc3cccc(F)c3F)nc(=O)c3ccccc32)CC1`, for which the inhibition in assay [1] is 6.02%; in assay [2], 5.38%; in assay [3], 3.03%.
Taken in the same sequence, the figures for `Cc1cc(F)ccc1-c1nc(NCCCN2CCCC2=O)nc2c1ccc(=O)n2-c1c(F)cccc1F` were 15.4%, 12.9% and 11.1%.
Regarding `COc1ccc(C[C@H](N)C(=O)N[C@H]2[C@@H](O)[C@H](n3cnc4c(N(C)C)ncnc43)O[C@@H]2CO)cc1`, the inhibition is 3.7% and 0.1% in assay [1]; 1.9% and 3.79% in assay [2]; 3.16% and 2.8% in assay [3].
On to `N=C(N)Nc1nc(-c2cccc(NC(=O)CCCCCCCON3C(N)=NC(N)=NC34CCCCC4)c2)cs1`, for which the results for the inhibition in assay [1], in assay [2] and in assay [3] were 2.45%, 4.13% and 3.75%, respectively.
Taken in the same sequence, the figures for `Cc1ccc(CN2CCN(c3cc4c(cc3Cl)CCN4C(=O)Cc3ccc(NC(=O)c4ccc(C(F)(F)F)cc4)cc3)CC2)cc1` were 6.58%, 5.46% and 1.59%.
Taken in the same sequence, the figures for `O=C(Cc1ccc(-n2cnnn2)cc1)N(Cc1cncn1Cc1cccc(C(F)(F)F)c1)CC1CC1` were -1.26%, -1.38% and 1.66%.
`Cc1cc(N[C@@H](Cc2ccccc2)C(=O)NCCOc2ccccc2)nc(NCCc2ccccn2)n1`: the inhibition amounted to 6.81% in assay [1], 6.41% in assay [2] and 3.94% in assay [3].
For the compound `O=C(Nc1ccc(-c2ccccc2)cc1)Nc1cccc(Cn2ncc(N3CCNCC3)c(Cl)c2=O)c1`, the figures for the inhibition in assay [1], in assay [2] and in assay [3] were -0.79%, 1.65% and 6.76%, respectively.
For the compound `Fc1ccc(COc2ccc(Nc3ncnc4ccc(I)cc34)cc2Cl)cc1`, the inhibition amounted to 20.3% in assay [1], 5.02% in assay [2] and 1.83% in assay [3].
Regarding `CCCc1cc(=O)[nH]c(-n2nc(C)cc2NC(=O)c2cc3ccccc3o2)n1`, the values for the inhibition in assay [1], in assay [2] and in assay [3] were 12.6%, 13.1% and 4.77%, respectively.
Take `CC(C)c1ccc(CN(C)CCCCNC(=O)c2ccc(NC(=O)c3ccc(Cl)cc3)cc2)cc1`: the inhibition in assay [1] is -0.05%; in assay [2], -0.96%; in assay [3] it was -1.07%.
Taken in the same sequence, the figures for `CCCCC([C@@H](Cc1ccc2ccccc2c1)C(=O)N[C@H](C(=O)NC)C(C)(C)C)N(O)C=O` (stereo not given in full) were 0.96%, -0.31% and 2.89%.
Taken in the same sequence, the figures for `COc1cc(C(=O)Nc2cccc(-c3nc4ccccc4[nH]3)c2)cc(OC)c1OC` were 4.34%, 1.94% and -3.56%.
For `Cc1nc(C)c(-c2ccc(C(=O)c3ccc(Cl)cc3)cc2)c(O)c1Br`, the inhibition in assay [1] is 1.02%; in assay [2], 1.24%; in assay [3] it was 0.57%.
Taken in the same sequence, the figures for `COc1ccc(COc2cc(NCCCN)nc3ccccc23)cc1` were 4.66%, 6.16% and 4.46%.
As to `CCn1c(-c2nonc2N)nc2c(-c3cc4ccccc4s3)ncc(C(=O)N3CCC(N)C3)c21` (stereo not given), the inhibition worked out at 82.2% in assay [1], 98.3% in assay [2] and 10.9% in assay [3].

For the origin of these results see ChEMBL document CHEMBL3433997, “St. Jude Leishmania screening dataset” (2016).
